# Source: the supplement of paper PMC12494721
# Where a name gives a salt, the structure may show the parent alone.
# Experiments:
# Conditions in all cases: 20 µM; incubation time: 27 h, anaerobic, 37 °C;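 for the amine columns active = adjusted P below 0.05 in both replicates with a change the same way and a mean fold change under 0.8 or over 1.25; inactive = the rest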
# [1] = tested on: Clostridium sporogenes DSM 1664; experiment: growth (OD595) fold change vs plate DMSO controls (fold change (ratio)); higher = more growth
# Method in brief: (§1)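 Each value is the mean of 2 biological replicates, and fold changes above 1.5 were set to NA. The underlying readings were taken at 595 nm from shaken anaerobic mGAM cultures in 96-well plates after 27 h at 37 °C. They were blank-subtracted, corrected for compound background using 20 µM compound solutions in water, and converted to OD with a calibration factor of 5. Growth is the fold change relative to the median of the plate DMSO controls.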
# Escherichia coli IAI1 [2] = experiment: as above
# Method in brief: as §1
# [3] = tested on: Klebsiella aerogenes DSM 30053; experiment: as above
# Method in brief: as §1
# [4] = tested on: Ruminococcus gnavus DSM 108212; experiment: as above
# Method in brief: as §1
# [5] = tested on: Klebsiella aerogenes DSM 30053; experiment: fold change of Histamine concentration vs plate DMSO controls (fold change (ratio)); higher = more amine produced, active = hit call of the paper (significant change in both replicates, either direction)
# Method in brief: (§2)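 Amines were quantified by LC–triple-quadrupole MS in dynamic MRM mode against external calibration curves, with drift correction within each batch. The samples were whole anaerobic mGAM cultures of four gut bacterial strains, grown for 27 h at 37 °C in 80 µL wells and extracted with cold acetonitrile/methanol with 0.1% formic acid, then centrifuged. Values are reported as fold change over DMSO controls on the same plate. The mean of 2 biological replicates is given.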
# [6] = tested on: Clostridium sporogenes DSM 1664; experiment: fold change of Tryptamine concentration vs plate DMSO controls (fold change (ratio)); higher = more amine produced, active = hit call of the paper (significant change in both replicates, either direction)
# Method in brief: as §2
# [7] = tested on: Ruminococcus gnavus DSM 108212; experiment: as above
# Method in brief: as §2
# Escherichia coli IAI1 [8] = experiment: fold change of Putrescine concentration vs plate DMSO controls (fold change (ratio)); higher = more amine produced, active = hit call of the paper (significant change in both replicates, either direction)
# Method in brief: as §2
# [9] = tested on: Klebsiella aerogenes DSM 30053; experiment: as above
# Method in brief: as §2
# Escherichia coli IAI1 [10] = experiment: fold change of Cadaverine concentration vs plate DMSO controls (fold change (ratio)); higher = more amine produced, active = hit call of the paper (significant change in both replicates, either direction)
# Method in brief: as §2
# [11] = tested on: Klebsiella aerogenes DSM 30053; experiment: as above
# Method in brief: as §2
# [12] = tested on: Ruminococcus gnavus DSM 108212; experiment: fold change of 2-Phenylethylamine concentration vs plate DMSO controls (fold change (ratio)); higher = more amine produced, active = hit call of the paper (significant change in both replicates, either direction)
# Method in brief: as §2
SMILES,growth [1],growth (Escherichia coli IAI1 [2]),growth [3],growth [4],fold change of Histamine concentration [5],fold change of Tryptamine concentration [6],fold change of Tryptamine concentration [7],fold change of Putrescine concentration (Escherichia coli IAI1 [8]),fold change of Putrescine concentration [9],fold change of Cadaverine concentration (Escherichia coli IAI1 [10]),fold change of Cadaverine concentration [11],fold change of 2-Phenylethylamine concentration [12]
Cc1nnc(-c2ccccc2)c(=O)n1N,0.969,1.05,0.993,1.01,1.04 (inactive),0.988 (inactive),1.04 (inactive),0.965 (inactive),1 (inactive),1.03 (inactive),0.972 (inactive),1.13 (inactive)
NC(=O)CN1CC(O)CC1=O (stereo unspecified) [Oxiracetam],0.902,0.994,0.98,0.915,1 (inactive),1.14 (inactive),1.1 (inactive),0.941 (inactive),0.865 (inactive),0.876 (inactive),1.07 (inactive),1.14 (inactive)
CC(C)(C)C(O)(CCc1ccc(Cl)cc1)Cn1cncn1 (stereo unspecified),0.978,1.03,1.01,1.02,0.981 (inactive),1.24 (inactive),1.07 (inactive),0.998 (inactive),1.03 (inactive),1.01 (inactive),1.03 (inactive),1.15 (inactive)
COc1ccc(OC)c(C(O)C(C)N)c1 (stereo unspecified) [Methoxamine hydrochloride],0.777,0.736,0.696,0.0622,1.06 (inactive),1.07 (inactive),0.161 (active),1.05 (inactive),1 (inactive),0.968 (inactive),0.988 (inactive),0.165 (active)
N#Cc1nn(-c2c(Cl)cc(C(F)(F)F)cc2Cl)c(N)c1[S+]([O-])C(F)(F)F (stereo unspecified),1.16,0.982,0.977,1.02,1.1 (inactive),1.13 (inactive),1.06 (inactive),1.05 (inactive),1.05 (inactive),0.937 (inactive),1.08 (inactive),1.27 (inactive)
COCC(=O)N(c1c(C)cccc1C)C(C)C(=O)OC (stereo unspecified),0.957,1.02,1.04,1.02,0.965 (inactive),0.98 (inactive),0.983 (inactive),1.04 (inactive),1 (inactive),1.01 (inactive),1.01 (inactive),0.983 (inactive)
Fc1ccc(C(OCCN2CCN(CCCc3ccccc3)CC2)c2ccc(F)cc2)cc1,1.09,1,1,0.845,0.974 (inactive),0.97 (inactive),0.638 (active),1.01 (inactive),0.993 (inactive),0.998 (inactive),1 (inactive),0.771 (active)
CCC(=O)O[C@H]1CC[C@H]2[C@@H]3CCC4=CC(=O)CC[C@]4(C)[C@H]3CC[C@]12C [Testosterone propionate],1.02,1.01,1.03,,1.02 (inactive),0.993 (inactive),1.08 (inactive),0.938 (inactive),1.02 (inactive),0.985 (inactive),1.07 (inactive),1.23 (inactive)
CC(C)(N)Cc1ccccc1 [Phentermine hydrochloride],0.937,0.981,1.24,0.221,0.896 (inactive),1.03 (inactive),0.176 (active),0.983 (inactive),1.01 (inactive),1.05 (inactive),1.05 (inactive),0.213 (active)
C=C1CC[C@@]2(O)[C@H]3Cc4ccc(O)c5c4[C@@]2(CCN3CC2CC2)[C@H]1O5 [Nalmefene hydrochloride],1.08,0.981,1.02,1.07,1.02 (inactive),0.942 (inactive),0.59 (inactive),0.99 (inactive),1.02 (inactive),1.03 (inactive),1.01 (inactive),0.578 (inactive)
COP(=S)(OC)Oc1nc(Cl)c(Cl)cc1Cl,1.02,0.989,1.02,1.01,1.03 (inactive),0.986 (inactive),0.898 (inactive),0.986 (inactive),1.02 (inactive),0.99 (inactive),0.991 (inactive),0.866 (inactive)
O=C1CC[C@@]2(O)[C@H]3Cc4ccc(O)c5c4[C@@]2(CCN3CC2CC2)[C@H]1O5 [Naltrexone hydrochloride dihydrate],,0.661,0.69,0.579,1.03 (inactive),,0.934 (inactive),1.02 (inactive),1.01 (inactive),0.995 (inactive),0.992 (inactive),0.896 (inactive)
C[CH2][Hg][S]c1ccccc1C(=O)[O-].[Na+] [Thimerosal],0.878,0.91,0.707,,0.531 (inactive),0.986 (inactive),0.487 (active),0.936 (inactive),0.953 (inactive),0.896 (inactive),1 (inactive),0.496 (inactive)
CC[C@H](C)C1O[C@]2(C=C[C@@H]1C)C[C@@H]1C[C@@H](C/C=C(\C)[C@@H](O[C@H]3C[C@H](OC)[C@@H](O[C@H]4C[C@H](OC)[C@H](NC)[C@H](C)O4)[C@H](C)O3)[C@@H](C)/C=C/C=C3\CO[C@@H]4[C@H](O)C(C)=C[C@@H](C(=O)O1)[C@]34O)O2 (stereo partly specified),0.931,1.08,1.05,,0.888 (inactive),0.823 (inactive),0.581 (active),1.05 (inactive),0.995 (inactive),1.02 (inactive),0.995 (inactive),0.654 (inactive)
CCC(=O)Nc1ccc(Cl)c(Cl)c1,0.942,0.949,0.942,1.01,1.11 (inactive),0.963 (inactive),1.02 (inactive),1.01 (inactive),0.863 (inactive),0.929 (inactive),1.16 (inactive),1.13 (inactive)
O=C(NCNC(=O)NC1C(=O)NC(=O)N1CO)NC1C(=O)NC(=O)N1CO (stereo unspecified) [Imidurea],1.05,1.06,0.987,1.19,1.02 (inactive),0.998 (inactive),1.01 (inactive),1.01 (inactive),1 (inactive),1 (inactive),0.994 (inactive),1 (inactive)
C[N+]1([O-])[C@@H]2C[C@@H](OC(=O)[C@H](CO)c3ccccc3)C[C@H]1[C@@H]1O[C@@H]12 (stereo partly specified) [Scopolamin-N-oxide hydrobromide],1.05,1.03,1.01,0.938,0.988 (inactive),1.01 (inactive),1.13 (inactive),1 (inactive),0.931 (inactive),0.991 (inactive),1.01 (inactive),1.13 (inactive)
Oc1ccccc1-c1ccccc1,1,1.12,0.949,1.21,0.959 (inactive),0.993 (inactive),0.973 (inactive),0.955 (inactive),0.993 (inactive),1.01 (inactive),0.998 (inactive),0.965 (inactive)
CO/C=C(/C(=O)OC)c1ccccc1Oc1cc(Oc2ccccc2C#N)ncn1,0.938,0.996,1.01,0.966,0.996 (inactive),1.02 (inactive),1.01 (inactive),1.04 (inactive),0.994 (inactive),0.962 (inactive),0.992 (inactive),1.01 (inactive)
CN1[C@@H]2CC[C@H]1C[C@@H](OC1c3ccccc3CCc3ccccc31)C2 [Deptropine citrate],0.826,1,0.992,0.954,1.06 (inactive),1.17 (inactive),0.877 (inactive),1.04 (inactive),1.02 (inactive),1.11 (inactive),0.999 (inactive),0.928 (inactive)
CNCC(O)c1ccc(O)cc1 (stereo unspecified) [Synephrine],1.04,1.09,1.01,0.887,1.02 (inactive),0.997 (inactive),1.05 (inactive),1.11 (inactive),0.982 (inactive),0.997 (inactive),0.989 (inactive),1.09 (inactive)
Cc1ccccc1[N+](=O)[O-] [2-Nitrotoluene],0.884,0.993,0.968,0.984,0.994 (inactive),0.993 (inactive),0.981 (inactive),0.996 (inactive),1.01 (inactive),1.01 (inactive),0.993 (inactive),0.978 (inactive)
CC(=O)O[C@H]1C[C@H](O[C@H]2[C@@H](O)C[C@H](O[C@H]3[C@@H](O)C[C@H](O[C@H]4CC[C@@]5(C)[C@H](CC[C@@H]6[C@@H]5C[C@@H](O)[C@]5(C)[C@@H](C7=CC(=O)OC7)CC[C@]65O)C4)O[C@@H]3C)O[C@@H]2C)O[C@H](C)[C@H]1O[C@@H]1O[C@H](CO)[C@@H](O)[C@H](O)[C@H]1O [Lanatoside C],1.01,0.957,0.998,1.12,0.992 (inactive),0.962 (inactive),1.07 (inactive),1.09 (inactive),0.991 (inactive),1.02 (inactive),0.996 (inactive),1.1 (inactive)
CN1[C@@H]2CC[C@H]1C[C@@H](OC(=O)C(CO)c1ccccc1)C2 (stereo partly specified) [Atropine sulfate monohydrate],,0.98,,0.986,1.03 (inactive),,1.01 (inactive),0.982 (inactive),1.02 (inactive),0.957 (inactive),1.02 (inactive),1.01 (inactive)
Cc1cccc(C)c1NC(=O)CN1CCCC1=O [Nefiracetam],1.01,0.985,1.02,1.06,0.973 (inactive),1.04 (inactive),1.01 (inactive),0.988 (inactive),1.01 (inactive),1.01 (inactive),1 (inactive),1.01 (inactive)
C1CCc2nnnn2CC1 [Pentylenetetrazole],1.14,0.976,1,0.873,0.957 (inactive),0.963 (inactive),0.836 (inactive),0.994 (inactive),0.975 (inactive),1.01 (inactive),0.998 (inactive),0.876 (inactive)
CN[C@@H]1C[C@@H](c2ccc(Cl)c(Cl)c2)c2ccccc21 [Indatraline hydrochloride],1.13,1.06,0.959,0.932,0.904 (inactive),1.29 (inactive),0.8 (inactive),0.811 (inactive),0.863 (inactive),0.98 (inactive),1.1 (inactive),0.883 (inactive)
